Compounds without any hit were thinned out: in the full panel of roughly 83,000, 20% have a hit.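 For each line, cells grew in 96-well plates with the test compound present at a single concentration for 48 hours.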 The source made the active and inactive calls. The calls were made as follows: active = growth percent below 10; inactive = the rest.

Data on 13 molecules can be found in PubChem BioAssay (NCI).

The assay relates to HL-60(TB) leukemia. The assay can be described thus: NCI-60 one-dose screen, 48 h (100 = growth as untreated, 0 = no growth, -100 = all killed). Particulars: 10 µM unless noted.
With `NC(=N\N=C/c1cccc([N+](=O)[O-])c1)/C(N)=N\N=C/c1cccc([N+](=O)[O-])c1`, the growth was 104% (inactive).
As for `C[C@H]1[C@H](C)CC[C@]2(C(=O)NCC#CCN3CCN(C)CC3)CC[C@]3(C)C(=CC[C@@H]4[C@@]5(C)Cc6c([nH]c7ccccc67)C(C)(C)[C@@H]5CC[C@]43C)[C@H]12`, the figure is 63.9% (inactive); as for `COC(=O)C(CC(=O)c1ccc(-c2ccccc2)cc1)c1ccccc1` (stereo not drawn), 15.4% (inactive); as for `COc1cc2c(cc1-c1c(C)noc1C)ncc1nc(C3CCC(F)(F)CC3)n(C3CCC(OC(F)F)CC3)c12` (stereo not drawn), 7.4% (active).
Turning to `COC(=O)[C@]12CC[C@@H](C)[C@H](C)[C@@H]1C1=CC[C@@H]3[C@@]4(C)C[C@@H](OC(C)=O)[C@H](O)[C@@](C)(CO)[C@@H]4[C@H](O)C[C@@]3(C)[C@]1(C)CC2`, the growth was -56.6% (active).
As for `CC(=O)c1ccc2c3c(n(C)c2c1)CCCC3`, the figure is 93.1% (inactive); as for `CCCCCCCCCC[N+](C)(C)N`, 90.2% (inactive).
As for `Nc1nc(N)c2cc(NCc3ccc(Cl)c(Cl)c3)ccc2n1`, the figure is -65.7% (active).
As for `COC1(OC)C2(Cl)C(Cl)=C(Cl)C1(Cl)C1COCC12` (stereo not drawn), the figure is 82.9% (inactive).
With `Nc1cc(Br)c(-c2nn3c(CCC(=O)c4nc5ccccc5[nH]4)nnc3s2)c(Br)c1`, the growth is 100% (inactive).
As for `CCOC(=O)C(C)(c1ccccc1)c1ccccc1`, the figure is 104% (inactive).
Consider `O=c1oc2ccc(I)cc2c(=O)n1-c1ccc(I)cc1F`, for which the growth is -49.1% (active).
As for `O=C(CN1N=C(c2ccc(F)cc2)CCC1=O)Nc1nccs1`, the figure is 95.3% (inactive).
